Results as given in paper PMC10668032, “Altered binding affinity of SIX1-Q177R correlates with enhanced WNT5A and WNT pathway effector expression in Wilms tumor”.
In all, about 33,000 sequences were measured (“e-score”: median about -0.053, highest 2% from about 0.38 on). What follows is part of a selection rich in the highest values, with near analogues and random picks from the rest.

Biological target: T1, SIX1 homeodomain (reference allele) (human, UniProt Q15475 108-198)
T1 sequence: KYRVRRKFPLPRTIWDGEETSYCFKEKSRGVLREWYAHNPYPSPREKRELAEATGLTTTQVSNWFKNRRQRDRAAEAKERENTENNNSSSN
Experiment: universal protein binding microarray; Universal all-10-mer PBM (8x60K, AMADID 030236), 300 nM GST-tagged protein, Alexa Fluor 488 anti-GST; buffer, salt, pH and temperature not stated (as in Berger); high values mean tight binding
Conditions: protein: ivt; tags: N-terminal GST; dsDNA, one strand shown
Summary of the method: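 Binding was expressed as 8-mer E-scores calculated with the Universal PBM Analysis Suite. The GST-tagged homeodomains, made by in vitro transcription/translation, were applied in duplicate at 300 nM final concentration to universal 'all 10-mer' protein binding microarrays (8×60K format).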

Sequence	binding signal [E-score]
AAGCCGGA	0.159 ± 0.0672
GATATGCC	0.427 ± 0.0454
ACGGTGAT	0.181 ± 0.00713
TATCCCCA	0.35 ± 0.00527
ATCCTGAC	0.228 ± 0.00948
AAATACCC	0.2 ± 0.00818
CGGGGATA	0.413 ± 0.0228
GAGTGATA	0.447 ± 0.0268
CATAATCC	0.3 ± 0.0272
CATCTAAG	0.178 ± 0.0937
AGATGATC	0.38 ± 0.0348
ATCATGGC	0.209 ± 0.00482
TCGTCTCA	0.22 ± 0.0818
ATCGTTGC	0.202 ± 0.04
ATGCATGA	0.162 ± 0.0129
ACATATAG	0.162 ± 0.052
GGATACTA	0.371 ± 0.0235
GCTAATCC	0.208 ± 0.0144
CGCATACC	0.266 ± 0.0145
ACTACGAT	0.1669 ± 0.00123
ATCCAGTA	0.242 ± 0.0094
CCTACTCA	0.161 ± 0.0165
CCCGTATA	0.29 ± 0.023
GATCAATA	0.291 ± 0.0232
CCCTGAGC	0.178 ± 0.0455
ATCGATAG	0.2745 ± 0.00192

Sequence	binding signal [E-score]
AGATCAGG	0.284 ± 0.0116
ATGGTATA	0.336 ± 0.0339
GGATCACC	0.438 ± 0.0243
TATACGGA	0.28 ± 0.0266
AAATATCC	0.271 ± 0.0279
GCGGATAA	0.317 ± 0.0316
ATACCTCA	0.352 ± 0.0542
GTATGAAC	0.208 ± 0.0436
GCGATCAA	0.18 ± 0.0413
ATCCCATA	0.351 ± 0.0216
ATGAGACC	0.295 ± 0.00298
ATAGGCAG	0.184 ± 0.025
GCGATCAC	0.354 ± 0.0376
ACTTACCG	0.152 ± 0.00235
AGCATATC	0.408 ± 0.0304
AGACACCT	0.287 ± 0.0126
AGCCGGTA	0.169 ± 0.00673
ACACCTTA	0.238 ± 0.0937
ACGATCGG	0.169 ± 0.0263
CGATACGC	0.434 ± 0.00646
ACAGGATA	0.236 ± 0.0392
GTCGTATA	0.186 ± 0.0245
CCGATAGG	0.348 ± 0.0522
CATATCTA	0.322 ± 0.0223
ATACTGCG	0.185 ± 0.0499
CTCGATGA	0.165 ± 0.00668

Sequence	binding signal [E-score]
CGGATCAC	0.463 ± 0.00697
ATAGCCAA	0.218 ± 0.0447
CCGGATAA	0.299 ± 0.0306
AGATCTCG	0.214 ± 0.0497
GATCGGCA	0.211 ± 0.0237
GCAGGAGA	0.153 ± 0.0104
ACTATATA	0.247 ± 0.0141
CAGATTAC	0.187 ± 0.0577
AGGATAAG	0.181 ± 0.0696
ATAGTATC	0.426 ± 0.0263
AGGGATCC	0.386 ± 0.0382
AATATTAA	0.187 ± 0.0103
GATCCGAC	0.389 ± 0.0403
AAGATCCC	0.243 ± 0.0194
ATACCTTA	0.385 ± 0.0525
AATATATC	0.343 ± 0.0593
AGATCAAC	0.264 ± 0.0411
TATGATAA	0.17 ± 0.026
ATCACATC	0.284 ± 0.0264
GCGATCGA	0.199 ± 0.0473
CCGACACC	0.438 ± 0.013
ATACCACG	0.291 ± 0.0123
ATACGCAG	0.314 ± 0.0177
CATACATG	0.154 ± 0.0235
ATCTGGGA	0.196 ± 0.00724
ATATTAGG	0.257 ± 0.0151

Sequence	binding signal [E-score]
ATACAATG	0.248 ± 0.00431
GCAAGATA	0.17 ± 0.0455
ACTGATCC	0.398 ± 0.007
CTGGTGTC	0.414 ± 0.0127
ATATGGTC	0.277 ± 0.0141
CTTAGATA	0.19 ± 0.0471
CAGAACAA	0.176 ± 0.0355
AGATCACT	0.385 ± 0.0244
AGCTGATC	0.3159 ± 0.00281
GTGTCAAC	0.287 ± 0.0231
TATTGGCA	0.223 ± 0.0277
ATCTGGGC	0.24 ± 0.0045
ATCGAGTA	0.226 ± 0.00853
CATTGATC	0.265 ± 0.000601
AGATAGCT	0.178 ± 0.0771
ATATCGCG	0.422 ± 0.0273
ATGATCGC	0.265 ± 0.0383
GATCGGCC	0.255 ± 0.03
ACTATCCT	0.318 ± 0.0157
ATACTGCC	0.3133 ± 0.000361
CCCATATA	0.309 ± 0.0133
AAGTGATA	0.397 ± 0.0754
CCGATCAC	0.346 ± 0.0289
CATCCGTA	0.168 ± 0.00426
CCCCGCCA	0.161 ± 0.0538
ATATGTCA	0.166 ± 0.0885

Sequence	binding signal [E-score]
AGGATCGG	0.32 ± 0.0208
ACAGATCG	0.2347 ± 0.00197
TACATATA	0.254 ± 0.00881
GACTGATA	0.4 ± 0.0302
ATAGATCC	0.302 ± 0.00993
GTGGTGTA	0.286 ± 0.0221
CGGTTATC	0.309 ± 0.0176
CGGAGATC	0.322 ± 0.00475
GGGTATAC	0.416 ± 0.0059
TATATTGA	0.258 ± 0.0428
CGATCGGA	0.24 ± 0.0149
ACTATACC	0.294 ± 0.0358
TACCGCGA	0.25 ± 0.0197
CGGGGAGA	0.182 ± 0.0823
CATATCGG	0.401 ± 0.0215
ATCTGAAC	0.179 ± 0.00772
CTTGTATC	0.266 ± 0.0293
CCATATGC	0.159 ± 0.0297
TCGGATAA	0.336 ± 0.0635
GATCGCCC	0.379 ± 0.00824
ATCCGGTA	0.318 ± 0.0245
ATCACGCC	0.26 ± 0.00476
GCCTATAA	0.161 ± 0.0675
GGATTACA	0.18 ± 0.0206
AATATGAT	0.309 ± 0.00824
AAGGATAT	0.365 ± 0.0541

Sequence	binding signal [E-score]
ATCCCCCG	0.403 ± 0.00588
CATCCACG	0.183 ± 0.0475
GATCCAGC	0.265 ± 0.0768
ATACCAAC	0.367 ± 0.0126
CTATCAGA	0.271 ± 0.0216
ATGTGATA	0.392 ± 0.0638
CCAGGATA	0.38 ± 0.00746
AGGTGTAA	0.165 ± 0.116
TAATATGA	0.196 ± 0.0472
CTCTATCC	0.216 ± 0.0113
CGGATCCG	0.417 ± 0.0204
CCTCGAGG	0.197 ± 0.043
AAGATATC	0.445 ± 0.0468
AAGCGATC	0.239 ± 0.00546
ATACGGAG	0.193 ± 0.0505
ATGTATCA	0.448 ± 0.011
ATACGTAG	0.276 ± 0.0521
GTATCGAC	0.405 ± 0.0127
ATACTTAA	0.19 ± 0.132
GGGGTATA	0.441 ± 0.0155
TACACCTA	0.304 ± 0.0311
CTCAGGTA	0.16 ± 0.0411
CAACGATC	0.277 ± 0.0168
GATCAGCA	0.235 ± 0.00865
GGGGTGTA	0.387 ± 0.00837
ATCCATTA	0.244 ± 0.00287

Sequence	binding signal [E-score]
ATTATACG	0.302 ± 0.0645
AGGGGGGA	0.206 ± 0.028
CGTATAAA	0.219 ± 0.0801
CGAGACAC	0.176 ± 0.0324
AAAGTATC	0.413 ± 0.0634
AACGCATA	0.203 ± 0.0681
ACCCGGCT	0.22 ± 0.0443
ATTATCAA	0.165 ± 0.0524
AGGTATAG	0.262 ± 0.0777
GTATCGTA	0.4227 ± 0.00184
ATGATCGA	0.173 ± 0.029
GACCCGGC	0.183 ± 0.012
ATGAGCTC	0.166 ± 0.0357
CTGATACA	0.404 ± 0.00574
GTTATACA	0.151 ± 0.064
CGCGGATA	0.3882 ± 0.00207
CTTATCCC	0.235 ± 0.0469
GGTGTTAA	0.301 ± 0.0173
AGGATCAC	0.435 ± 0.0114
CACAGATC	0.277 ± 0.0367
